Data: PubChem BioAssay AID1159580 (chemical genetic matrix, 2015)
Several values for one entry are separate records, joined by “and”; a condition that tells them apart may be missing. Equal entries are not always repeated. Out of some 5,500 compounds screened, about 2,000 (36%) were called active. Inconclusive results (about 18%) are left out. No stated cut-off is given here; in the data, active means normalized growth mostly below about 0.91 (no sharp cut-off); inconclusive means no clear call, values can overlap the other calls; inactive means mostly above about 0.92. Some of the results follow.

Test: chemical genetic growth profiling, strain panel (AID 1159580);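 further: tested at 20 µM; growth read once vehicle control cultures reached saturation at 30 °C; 1 = growth at the plate median or of vehicle wells; lower values mean less growth of the strain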
Conditions: growth OD

Measured: normalized growth

CN1CCN(C2=Nc3ccccc3Oc3ccc(Cl)cc32)CC1
inactive: S. cerevisiae deletion strains, locus YJR075W, strain HOC1, active compounds read low 0.996 | S. cerevisiae deletion strains, locus YKL009W, strain mrt4, active compounds read low 0.98 | S. cerevisiae deletion strains, locus YKL068W, active compounds read low 0.992 | S. cerevisiae deletion strains, locus YKL085W, strain MDH1 (second series), active compounds read low 1.02 | S. cerevisiae deletion strains, locus YKL085W, strain MDH1, active compounds read low 1.02 | S. cerevisiae deletion strains, locus YKL160W, strain elf1, active compounds read low 0.958 | S. cerevisiae deletion strains, locus YKL190W, strain CNB1, active compounds read low 1 | S. cerevisiae deletion strains, locus YKR001C, strain vps1, active compounds read low 0.998 | S. cerevisiae deletion strains, locus YKR026C, strain gcn3, active compounds read low 0.983 | S. cerevisiae deletion strains, locus YKR091W, strain srl3, active compounds read low 0.975 | S. cerevisiae deletion strains, locus YLL001W, strain dnm1, active compounds read low 1 | S. cerevisiae deletion strains, locus YLL026W, active compounds read low 0.972 | S. cerevisiae deletion strains, locus YLL041C, strain sdh2, active compounds read low 0.987 | S. cerevisiae deletion strains, locus YLR027C, strain aat2, active compounds read low 0.975 | S. cerevisiae deletion strains, locus YLR039C, strain RIC1, active compounds read low 1.13 | S. cerevisiae deletion strains, locus YLR058C, strain SHM2, active compounds read low 0.986 | S. cerevisiae deletion strains, locus YLR102C, strain apc9, active compounds read low 0.994 | S. cerevisiae deletion strains, locus YLR113W, strain HOG1, active compounds read low 1.03 | S. cerevisiae deletion strains, locus YLR221C, strain rsa3, active compounds read low 1.01 | S. cerevisiae deletion strains, locus YLR258W, strain gsy2, active compounds read low 0.975 | S. cerevisiae deletion strains, locus YLR262C, strain YPT6 (second series), active compounds read low 0.992 | S. cerevisiae deletion strains, locus YLR262C, strain YPT6, active compounds read low 1.13 | S. cerevisiae deletion strains, locus YLR268W, strain sec22, active compounds read low 0.995 | S. cerevisiae deletion strains, locus YLR320W, strain mms22, active compounds read low 1.04 | S. cerevisiae deletion strains, locus YLR330W, strain CHS5, active compounds read low 0.997 | S. cerevisiae deletion strains, locus YLR342W, strain FKS1 (second series), active compounds read low 0.948 | S. cerevisiae deletion strains, locus YLR342W, strain FKS1, active compounds read low 0.994 | S. cerevisiae deletion strains, locus YLR357W, strain rsc2, active compounds read low 0.964 | S. cerevisiae deletion strains, locus YLR370C, strain arc18, active compounds read low 0.967 | S. cerevisiae deletion strains, locus YLR371W, strain rom2, active compounds read low 0.995 | S. cerevisiae deletion strains, locus YLR384C, strain iki3, active compounds read low 1 | S. cerevisiae deletion strains, locus YLR418C, strain cdc73, active compounds read low 0.988 | S. cerevisiae deletion strains, locus YML016C, strain PPZ1, active compounds read low 0.981 | S. cerevisiae deletion strains, locus YML032C, strain rad52, active compounds read low 0.989 | S. cerevisiae deletion strains, locus YML120C, strain ndi1, active compounds read low 1.01 | S. cerevisiae deletion strains, locus YML124C, strain tub3, active compounds read low 0.992 | S. cerevisiae deletion strains, locus YMR058W, strain fet3, active compounds read low 0.957 | S. cerevisiae deletion strains, locus YMR078C, strain ctf18, active compounds read low 0.979 | S. cerevisiae deletion strains, locus YMR125W, strain sto1, active compounds read low 0.942 | S. cerevisiae deletion strains, locus YMR129W, active compounds read low 0.964 | S. cerevisiae deletion strains, locus YMR205C, strain PFK2, active compounds read low 0.995 | S. cerevisiae deletion strains, locus YMR223W, strain ubp8, active compounds read low 0.976 | S. cerevisiae deletion strains, locus YMR231W, strain pep5, active compounds read low 0.982 | S. cerevisiae deletion strains, locus YMR263W, strain SAP30, active compounds read low 0.994 | S. cerevisiae deletion strains, locus YMR307W, strain GAS1, active compounds read low 0.971 and 1.01 | S. cerevisiae deletion strains, locus YNL067W, strain RPL9B, active compounds read low 1.01 | S. cerevisiae deletion strains, locus YNL071W, strain lat1, active compounds read low 1 | S. cerevisiae deletion strains, locus YNL128W, strain TEP1, active compounds read low 0.997 and 1.01 | S. cerevisiae deletion strains, locus YNL153C, strain GIM3, active compounds read low 0.995 and 1 | S. cerevisiae deletion strains, locus YNL175C, strain NOP13, active compounds read low 0.959 | S. cerevisiae deletion strains, locus YNL183C, strain NPR1, active compounds read low 0.951 | S. cerevisiae deletion strains, locus YNL197C, strain WHI3, active compounds read low 0.991 | S. cerevisiae deletion strains, locus YNL209W, strain ssb2, active compounds read low 0.968 | S. cerevisiae deletion strains, locus YNL224C, strain SQS1, active compounds read low 1 | S. cerevisiae deletion strains, locus YNL233W, strain BNI4, active compounds read low 0.997 | S. cerevisiae deletion strains, locus YNL248C, strain rpa49, active compounds read low 0.959 | S. cerevisiae deletion strains, locus YNL250W, strain rad50, active compounds read low 0.973 | S. cerevisiae deletion strains, locus YNL271C, strain bni1, active compounds read low 0.988 | S. cerevisiae deletion strains, locus YNL298W, strain CLA4, active compounds read low 1.01 | S. cerevisiae deletion strains, locus YNL307C, strain MCK1, active compounds read low 0.986 | S. cerevisiae deletion strains, locus YNL322C, strain KRE1 (second series), active compounds read low 0.958 | S. cerevisiae deletion strains, locus YNL322C, strain KRE1, active compounds read low 0.992 | S. cerevisiae deletion strains, locus YNR049C, strain mso1, active compounds read low 0.968 | S. cerevisiae deletion strains, locus YNR052C, strain pop2, active compounds read low 0.987 | S. cerevisiae deletion strains, locus YOL006C, strain TOP1, active compounds read low 0.951 | S. cerevisiae deletion strains, locus YOL012C, strain htz1 1.28 | S. cerevisiae deletion strains, locus YOL147C, strain pex11, active compounds read low 0.999 | S. cerevisiae deletion strains, locus YOR001W, strain rrp6, active compounds read low 0.995 | S. cerevisiae deletion strains, locus YOR061W, strain CKA2, active compounds read low 0.991 | S. cerevisiae deletion strains, locus YOR069W, strain VPS5, active compounds read low 0.97 | S. cerevisiae deletion strains, locus YOR070C, strain gyp1, active compounds read low 0.982 | S. cerevisiae deletion strains, locus YOR080W, strain dia2, active compounds read low 0.969 | S. cerevisiae deletion strains, locus YOR083W, strain WHI5 (second series), active compounds read low 1.01 | S. cerevisiae deletion strains, locus YOR083W, strain WHI5, active compounds read low 0.945 | S. cerevisiae deletion strains, locus YOR106W, strain vam3, active compounds read low 0.959 | S. cerevisiae deletion strains, locus YOR136W, strain idh2, active compounds read low 0.994 | S. cerevisiae deletion strains, locus YOR144C, strain elg1, active compounds read low 0.996 | S. cerevisiae deletion strains, locus YOR184W, strain ser1, active compounds read low 0.982 | S. cerevisiae deletion strains, locus YOR231W, strain MKK1, active compounds read low 1.06 | S. cerevisiae deletion strains, locus YOR265W, strain rbl2, active compounds read low 0.99 | S. cerevisiae deletion strains, locus YOR270C, strain vph1, active compounds read low 0.976 | S. cerevisiae deletion strains, locus YOR290C, strain snf2, active compounds read low 0.941 | S. cerevisiae deletion strains, locus YOR316C, strain cot1, active compounds read low 0.987 | S. cerevisiae deletion strains, locus YPL051W, strain arl3, active compounds read low 0.981 | S. cerevisiae deletion strains, locus YPL055C, strain LGE1, active compounds read low 1.02 | S. cerevisiae deletion strains, locus YPL078C, strain atp4, active compounds read low 0.999 | S. cerevisiae deletion strains, locus YPL106C, strain sse1, active compounds read low 0.946 | S. cerevisiae deletion strains, locus YPL240C, strain hsp82, active compounds read low 0.987 | S. cerevisiae deletion strains, locus YPL241C, strain CIN2, active compounds read low 0.995 and 0.994 | S. cerevisiae deletion strains, locus YPL256C, strain CLN2, active compounds read low 1.06 | S. cerevisiae deletion strains, locus YPR119W, strain clb2, active compounds read low 0.994 | S. cerevisiae deletion strains, locus YPR141C, strain kar3, active compounds read low 0.987 | S. cerevisiae deletion strains, locus YPR163C, strain tif3, active compounds read low 0.994 | S. cerevisiae deletion strains, locus YPR167C, strain met16, active compounds read low 0.993 | S. cerevisiae deletion strains, strain wtn01, active compounds read low 0.992 | S. cerevisiae strains, strain wild type, active compounds read low 0.999
